Data as given in PubChem BioAssay AID1159580 (chemical genetic matrix, 2015).
Out of some 5,500 compounds screened, about 2,000 (36%) were called active. About 18% were inconclusive and are not listed. Rule as the data show it: active = normalized growth mostly below about 0.91 (no sharp cut-off); inconclusive = no clear call, values can overlap the other calls; inactive = mostly above about 0.92. The list shows a part of the results.

Experiment: chemical genetic growth profiling, strain panel (AID 1159580);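 also: tested at 20 µM; growth read once vehicle control cultures reached saturation at 30 °C; 1 = growth at the plate median or of vehicle wells; lower values mean less growth of the strain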
Details: S. cerevisiae deletion strains, growth OD

Measured: normalized growth

COc1ccc(C(=O)c2ccccc2)c(O)c1O
inactive: locus YAL013W, strain DEP1, active compounds read low 0.929 | locus YAL021C, strain ccr4, active compounds read low 0.981 | locus YAL026C, strain drs2, active compounds read low 0.973 | locus YAL030W, strain snc1, active compounds read low 0.974 | locus YBL061C, strain skt5, active compounds read low 0.973 | locus YBR009C, strain hhf1, active compounds read low 0.973 | locus YBR021W, strain FUR4, active compounds read low 0.853 | locus YBR023C, strain chs3, active compounds read low 0.969 | locus YBR171W, strain sec66, active compounds read low 0.945 | locus YBR229C, strain ROT2, active compounds read low 0.999 | locus YBR231C, strain swc5, active compounds read low 0.962 | locus YBR279W, strain paf1, active compounds read low 0.957 | locus YCL011C, strain gbp2, active compounds read low 0.968 | locus YCL016C, strain dcc1, active compounds read low 0.986 | locus YCL029C, strain bik1, active compounds read low 0.956 | locus YCL061C, strain MRC1, active compounds read low 0.968 | locus YCL069W, strain vba3, active compounds read low 0.986 | locus YCR088W, strain abp1, active compounds read low 0.981 | locus YDL005C, strain med2, active compounds read low 0.971 | locus YDL035C, strain GPR1, active compounds read low 0.974 | locus YDL040C, strain nat1, active compounds read low 0.985 | locus YDL074C, strain BRE1, active compounds read low 0.868 | locus YDL101C, strain DUN1, active compounds read low 0.953 | locus YDL134C, strain PPH21, active compounds read low 0.904 | locus YDR001C, strain nth1, active compounds read low 0.975 | locus YDR069C, strain doa4, active compounds read low 0.939 | locus YDR101C, strain arx1, active compounds read low 0.983 | locus YDR159W, strain sac3, active compounds read low 0.975 | locus YDR162C, strain NBP2, active compounds read low 0.947 | locus YDR195W, strain ref2 1.02 | locus YDR297W, strain sur2, active compounds read low 0.966 | locus YDR318W, strain mcm21, active compounds read low 0.933 | locus YDR334W, strain swr1, active compounds read low 0.951 | locus YDR335W, strain msn5, active compounds read low 0.97 | locus YDR388W, active compounds read low 0.962 | locus YDR392W, strain spt3, active compounds read low 0.851 | locus YEL003W, strain gim4, active compounds read low 0.96 | locus YEL037C, strain rad23, active compounds read low 0.964 | locus YEL061C, strain CIN8 (second series), active compounds read low 0.974 | locus YEL061C, strain CIN8, active compounds read low 0.967 | locus YER015W, strain faa2, active compounds read low 0.965 | locus YER016W, strain bim1, active compounds read low 0.972 | locus YER110C, active compounds read low 0.936 | locus YER111C, strain swi4, active compounds read low 0.97 | locus YER155C, strain BEM2, active compounds read low 1.02 | locus YER167W, strain BCK2, active compounds read low 0.997 | locus YFR010W, strain ubp6, active compounds read low 0.937 | locus YGL086W, strain mad1, active compounds read low 0.937 | locus YGL167C, strain pmr1, active compounds read low 0.955 | locus YGL173C, strain kem1, active compounds read low 0.948 | locus YGL227W, strain vid30, active compounds read low 0.99 | locus YGL240W, strain doc1, active compounds read low 0.92 | locus YGL248W, strain PDE1, active compounds read low 0.92 | locus YGL253W, strain hxk2, active compounds read low 0.979 | locus YGR078C, strain PAC10, active compounds read low 0.891 | locus YHR013C, strain ard1, active compounds read low 0.941 | locus YHR027C, strain rpn1, active compounds read low 0.959 | locus YHR030C, strain SLT2, active compounds read low 0.979 | locus YHR079C, strain IRE1 (second series), active compounds read low 0.932 | locus YHR094C, strain hxt1, active compounds read low 0.955 | locus YHR129C, strain ARP1, active compounds read low 0.927 | locus YHR142W, strain chs7, active compounds read low 0.939 | locus YHR200W, strain rpn10, active compounds read low 0.937 | locus YIL066C, strain RNR3, active compounds read low 0.976 | locus YIL073C, strain SPO22, active compounds read low 0.897 | locus YIL125W, strain kgd1, active compounds read low 0.969 | locus YIR030C, strain dcg1, active compounds read low 0.958 | locus YJL092W, strain hpr5, active compounds read low 0.967 | locus YJL095W, strain BCK1 (second series), active compounds read low 0.971 | locus YJL115W, strain asf1, active compounds read low 0.945 | locus YJL129C, strain trk1, active compounds read low 0.966 | locus YJL134W, strain LCB3, active compounds read low 0.991 | locus YJL154C, strain vps35, active compounds read low 0.972 | locus YJL164C, strain tpk1, active compounds read low 0.96 | locus YJL166W, strain qcr8, active compounds read low 0.973 | locus YJL168C, strain set2, active compounds read low 0.96 | locus YJL187C, strain SWE1 (second series), active compounds read low 0.885 | locus YJL187C, strain SWE1, active compounds read low 0.971 | locus YJR043C, strain POL32, active compounds read low 0.942 | locus YKL009W, strain mrt4, active compounds read low 0.933 | locus YKL068W, active compounds read low 0.957 | locus YKL085W, strain MDH1 (second series), active compounds read low 0.963 | locus YKL085W, strain MDH1, active compounds read low 0.963 | locus YKL160W, strain elf1, active compounds read low 0.971 | locus YKR026C, strain gcn3, active compounds read low 0.964 | locus YKR091W, strain srl3, active compounds read low 0.978 | locus YLL001W, strain dnm1, active compounds read low 0.974 | locus YLL026W, active compounds read low 0.988 | locus YLL041C, strain sdh2, active compounds read low 0.957 | locus YLR027C, strain aat2, active compounds read low 0.975 | locus YLR039C, strain RIC1, active compounds read low 0.788 | locus YLR058C, strain SHM2, active compounds read low 0.933 | locus YLR102C, strain apc9, active compounds read low 0.974 | locus YLR221C, strain rsa3, active compounds read low 0.98 | locus YLR258W, strain gsy2, active compounds read low 0.97 | locus YLR262C, strain YPT6, active compounds read low 0.824 | locus YLR268W, strain sec22, active compounds read low 0.907 | locus YLR320W, strain mms22, active compounds read low 0.936 | locus YLR330W, strain CHS5, active compounds read low 0.947 | locus YLR342W, strain FKS1 (second series), active compounds read low 0.851 | locus YLR342W, strain FKS1, active compounds read low 0.977 | locus YLR357W, strain rsc2, active compounds read low 0.885 | locus YLR370C, strain arc18, active compounds read low 0.975 | locus YLR371W, strain rom2, active compounds read low 0.948 | locus YLR384C, strain iki3, active compounds read low 0.968 | locus YML016C, strain PPZ1, active compounds read low 0.979 | locus YML032C, strain rad52, active compounds read low 0.926 | locus YML120C, strain ndi1, active compounds read low 0.967 | locus YML124C, strain tub3, active compounds read low 0.957 | locus YMR078C, strain ctf18, active compounds read low 0.931 | locus YMR125W, strain sto1, active compounds read low 0.97 | locus YMR129W, active compounds read low 0.973 | locus YMR205C, strain PFK2, active compounds read low 0.991 | locus YMR223W, strain ubp8, active compounds read low 0.909 | locus YMR231W, strain pep5, active compounds read low 0.973 | locus YMR307W, strain GAS1, active compounds read low 0.983 | locus YNL067W, strain RPL9B, active compounds read low 0.918 | locus YNL071W, strain lat1, active compounds read low 0.971 | locus YNL153C, strain GIM3, active compounds read low 0.906 | locus YNL209W, strain ssb2, active compounds read low 0.965 | locus YNL233W, strain BNI4, active compounds read low 0.895 | locus YNL248C, strain rpa49, active compounds read low 0.984 | locus YNL250W, strain rad50, active compounds read low 0.9 | locus YNL298W, strain CLA4, active compounds read low 0.965 | locus YNL322C, strain KRE1 (second series), active compounds read low 0.978 | locus YNR049C, strain mso1, active compounds read low 0.983 | locus YOL006C, strain TOP1, active compounds read low 0.69 | locus YOL012C, strain htz1 0.47 | locus YOL147C, strain pex11, active compounds read low 0.963 | locus YOR001W, strain rrp6, active compounds read low 0.955 | locus YOR061W, strain CKA2, active compounds read low 0.989 | locus YOR069W, strain VPS5, active compounds read low 0.948 | locus YOR070C, strain gyp1, active compounds read low 0.975 | locus YOR080W, strain dia2, active compounds read low 0.989 | locus YOR083W, strain WHI5, active compounds read low 0.953 | locus YOR106W, strain vam3, active compounds read low 0.932 | locus YOR136W, strain idh2, active compounds read low 0.952 | locus YOR144C, strain elg1, active compounds read low 0.971 | locus YOR184W, strain ser1, active compounds read low 0.996 | locus YOR265W, strain rbl2, active compounds read low 0.973 | locus YOR270C, strain vph1, active compounds read low 0.854 | locus YOR290C, strain snf2, active compounds read low 0.929 | locus YOR316C, strain cot1, active compounds read low 0.948 | locus YPL051W, strain arl3, active compounds read low 0.936 | locus YPL078C, strain atp4, active compounds read low 0.975 | locus YPL106C, strain sse1, active compounds read low 0.901 | locus YPL240C, strain hsp82, active compounds read low 0.954 | locus YPL241C, strain CIN2, active compounds read low 0.977 | locus YPR119W, strain clb2, active compounds read low 0.947 | locus YPR141C, strain kar3, active compounds read low 0.923 | strain wtn01, active compounds read low 0.971
active: locus YDL185W, strain tfp1, active compounds read low 0.901 | locus YDL192W, strain arf1, active compounds read low 0.892 | locus YDR137W, strain rgp1, active compounds read low 0.787 | locus YDR502C, strain sam2, active compounds read low 0.9 | locus YER155C, strain BEM2 (second series), active compounds read low 0.81 | locus YGL078C, strain dbp3, active compounds read low 0.909 | locus YGR135W, strain pre9, active compounds read low 0.846 | locus YGR252W, strain gcn5, active compounds read low 0.698 | locus YJL095W, strain BCK1, active compounds read low 0.724 | locus YKR001C, strain vps1, active compounds read low 0.781 | locus YLR262C, strain YPT6 (second series), active compounds read low 0.843 | locus YLR418C, strain cdc73, active compounds read low 0.825 | locus YMR058W, strain fet3, active compounds read low 0.897 | locus YNL271C, strain bni1, active compounds read low 0.908 | locus YNL307C, strain MCK1, active compounds read low 0.906 | locus YNR052C, strain pop2, active compounds read low 0.896 | locus YPR163C, strain tif3, active compounds read low 0.813 | locus YPR167C, strain met16, active compounds read low 0.919
